The text below walks through data of PubChem BioAssay (NCI).

Where “and” joins values, the source holds several entries; their conditions need not be identical. Equal entries are not always repeated. About 83,000 compounds went through this panel and 20% of them were active in at least one assay; those are over-represented in the sample as a whole.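 Cell lines were cultured in 96-well plates, exposed to a single compound concentration, and assessed for percent growth 48 hours later.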 Calls of active or inactive are those of the source. Rule for the calls: active = growth percent below 10; inactive = the rest.

Test systems include NCI-H23 lung; NCI-H226 lung; NCI-H322M lung; HOP-62 NSCLC; HOP-92 NSCLC; NCI-H522 lung; A549/ATCC NSCLC; 786-0 renal; COLO 205 colon; NCI-H460 lung.
Assay in all cases: NCI-60 one-dose screen, 48 h (100 = growth as untreated, 0 = no growth, -100 = all killed)
What all share (conditions): 10 µM unless noted

Turning to `Fc1ccccc1Nc1n[nH]c(=S)s1`, the growth in the experiment with NCI-H23 lung was 108% (inactive); in the experiment with NCI-H226 lung, 107% (inactive); in the experiment on NCI-H322M lung, 128% (inactive); in the experiment on HOP-62 NSCLC, 108% (inactive); in the experiment on HOP-92 NSCLC, 100% (inactive); in the experiment with NCI-H522 lung it was 108% (inactive). Also, the growth in the experiment with A549/ATCC NSCLC was 101% (inactive); in the experiment with 786-0 renal, 101% (inactive); in the experiment with COLO 205 colon, 108% (inactive).

In the case of `CCOC(=O)c1sc(N)nc1-c1ccccc1`, the growth was 101% (inactive) in the experiment on NCI-H23 lung; 98.7% (inactive) in the experiment on NCI-H226 lung; 97% (inactive) in the experiment with NCI-H322M lung; 87.9% (inactive) in the experiment with HOP-62 NSCLC; 104% (inactive) with NCI-H460 lung; 95.5% (inactive) in the experiment on NCI-H522 lung. In addition, the growth was 101% (inactive) with A549/ATCC NSCLC, 95.1% (inactive) with 786-0 renal and 102% (inactive) in the experiment on COLO 205 colon.

`Nc1ccccc1SC1CC(=O)N(c2cccc3ccccc23)C1=O` (stereo not drawn): the growth in the experiment on NCI-H23 lung was 101% (inactive); with NCI-H226 lung, 83.6% (inactive); with NCI-H322M lung it was 97% (inactive); in the experiment with HOP-62 NSCLC, 90.5% (inactive); in the experiment on NCI-H460 lung it was 99.3% (inactive); in the experiment on 786-0 renal, 101% (inactive). Moreover, in the experiment on COLO 205 colon, the growth was 105% (inactive).

With `Cc1cc(-c2ccc(NS(=O)(=O)c3ccccc3)c(C)c2)ccc1NS(=O)(=O)c1ccccc1`, the growth was 85% (inactive) and 97.8% (inactive) in the experiment on NCI-H23 lung; 82.2% (inactive) and 92.1% (inactive) with NCI-H226 lung; 92.7% (inactive) and 121% (inactive) in the experiment on NCI-H322M lung; 78% (inactive) and 87.6% (inactive) with NCI-H460 lung; 83.3% (inactive) and 88% (inactive) in the experiment on HOP-92 NSCLC; 52.8% (inactive) and 64.8% (inactive) in the experiment on NCI-H522 lung. For the same molecule, the growth in the experiment with A549/ATCC NSCLC is 67% (inactive) and 80.5% (inactive); in the experiment on 786-0 renal, 96.8% (inactive) and 107% (inactive); in the experiment on COLO 205 colon, 91.9% (inactive) and 121% (inactive).

`Nc1ccccc1Nc1ccccc1`: the growth is 100% (inactive) and 96.2% (inactive) in the experiment with NCI-H23 lung; 98.8% (inactive) and 86.8% (inactive) in the experiment on NCI-H226 lung; 86.5% (inactive) and 93% (inactive) in the experiment on NCI-H322M lung; 103% (inactive) and 91.6% (inactive) with HOP-62 NSCLC; 136% (inactive) with HOP-92 NSCLC; 54% (inactive) and -2.1% (active) with NCI-H522 lung. The growth is 79.2% (inactive) with A549/ATCC NSCLC; 90.8% (inactive) and 82.8% (inactive) with 786-0 renal; 125% (inactive) and 104% (inactive) in the experiment on COLO 205 colon.

For `CN(C)CCCNC1=C(Cl)C(=O)c2ccccc2C1=O`, the growth was -41.4% (active) and -79.2% (active) with NCI-H23 lung; 102% (inactive) and 97.7% (inactive) in the experiment on NCI-H226 lung; 92.4% (inactive) and 98.7% (inactive) with NCI-H322M lung; 78.8% (inactive) and 85.1% (inactive) with HOP-62 NSCLC; 108% (inactive) and 107% (inactive) in the experiment on HOP-92 NSCLC; 80.4% (inactive) and -30.3% (active) in the experiment with NCI-H522 lung. The growth with A549/ATCC NSCLC was 94.3% (inactive) and 85.1% (inactive); in the experiment on 786-0 renal, 99.5% (inactive) and 79.4% (inactive); with COLO 205 colon it was -73.7% (active) and -85.8% (active).

With `CC(CN=Cc1ccccc1O)N=Cc1ccccc1O` (stereo not drawn), the growth is 101% (inactive) and 102% (inactive) in the experiment on NCI-H23 lung; 92.6% (inactive) and 91.4% (inactive) in the experiment with NCI-H226 lung; 79.2% (inactive) and 113% (inactive) with NCI-H322M lung; 98.9% (inactive) and 104% (inactive) with HOP-62 NSCLC; 85.4% (inactive) in the experiment on HOP-92 NSCLC; 75.7% (inactive) and 106% (inactive) in the experiment on NCI-H522 lung. Moreover, the growth in the experiment on A549/ATCC NSCLC is 107% (inactive) and 117% (inactive); with 786-0 renal it was 104% (inactive) and 109% (inactive); with COLO 205 colon it was 98.5% (inactive).

Take `NS(=O)(=O)c1cc2c(cc1Cl)NC(C(Cl)Cl)NS2(=O)=O` (stereo not drawn): the growth with NCI-H23 lung was 120% (inactive) and 106% (inactive); in the experiment on NCI-H226 lung it was 108% (inactive) and 99.3% (inactive); with NCI-H322M lung, 98.8% (inactive) and 101% (inactive); in the experiment on HOP-62 NSCLC it was 104% (inactive) and 122% (inactive); in the experiment with HOP-92 NSCLC, 96.3% (inactive); in the experiment with A549/ATCC NSCLC, 80.9% (inactive) and 106% (inactive). Further, the growth in the experiment on 786-0 renal is 87.6% (inactive) and 104% (inactive); in the experiment with COLO 205 colon, 109% (inactive) and 113% (inactive).

For the molecule `Cc1ccc(-c2noc(CC(=O)c3ccc([N+](=O)[O-])cc3)n2)cc1`, the growth was 95.9% (inactive) with NCI-H23 lung; 92.9% (inactive) in the experiment with NCI-H226 lung; 105% (inactive) with NCI-H322M lung; 103% (inactive) in the experiment on NCI-H460 lung; 101% (inactive) in the experiment with HOP-92 NSCLC; 95.2% (inactive) with NCI-H522 lung. For the same molecule, the growth is 94.6% (inactive) with A549/ATCC NSCLC, 99.6% (inactive) with 786-0 renal and 109% (inactive) with COLO 205 colon.

With `Nc1nc(SC/C=C/CCl)c2[nH]cnc2n1`, the growth is 102% (inactive) and 98.1% (inactive) in the experiment with NCI-H23 lung; 95.8% (inactive) and 131% (inactive) in the experiment with NCI-H226 lung; 112% (inactive) and 115% (inactive) with NCI-H322M lung; 106% (inactive) and 99.8% (inactive) with HOP-62 NSCLC; 105% (inactive) in the experiment with NCI-H460 lung; 95.4% (inactive) and 103% (inactive) in the experiment on A549/ATCC NSCLC. For the same molecule, the growth in the experiment with 786-0 renal is 102% (inactive) and 99.1% (inactive); with COLO 205 colon it was 104% (inactive) and 116% (inactive).

For `Cc1cc(N=Nc2ccc(C)c(N=Nc3cc(C)c(N)cc3N)c2)c(N)cc1N`, the growth in the experiment on NCI-H23 lung was 89.5% (inactive) and 78.4% (inactive); in the experiment with NCI-H226 lung it was 87.5% (inactive) and 95.3% (inactive); in the experiment on NCI-H322M lung, 92% (inactive) and 91% (inactive); with NCI-H460 lung, 97.4% (inactive) and 93.2% (inactive); in the experiment with HOP-92 NSCLC, 66.2% (inactive); with NCI-H522 lung, 89.9% (inactive) and 54.9% (inactive). Also, the growth with A549/ATCC NSCLC is 95.2% (inactive) and 81% (inactive); in the experiment with 786-0 renal, 94.5% (inactive) and 102% (inactive); in the experiment on COLO 205 colon, 92.5% (inactive) and 81.2% (inactive).

As to `O=C1c2ccccc2C(=O)N1/N=C/c1ccc2c(c1)OCO2`, the growth in the experiment on NCI-H23 lung was 120% (inactive); in the experiment with NCI-H226 lung, 101% (inactive); in the experiment on NCI-H322M lung, 95.1% (inactive); with HOP-62 NSCLC it was 104% (inactive); with HOP-92 NSCLC, 74.4% (inactive); with NCI-H522 lung, 64.5% (inactive). For the same molecule, the growth in the experiment with A549/ATCC NSCLC was 87.7% (inactive); in the experiment on 786-0 renal, 104% (inactive); in the experiment with COLO 205 colon, 99.5% (inactive).

Regarding `Cn1c(=O)n(-c2ccc(C(C)(C)C#N)cc2)c2c3cc(-c4cnc5ccccc5c4)ccc3ncc21`, the growth with NCI-H23 lung is 7.45% (active) and 15.4% (inactive); in the experiment with NCI-H226 lung, 7.02% (active) and 9.42% (active); in the experiment on NCI-H322M lung, 1.14% (active) and -0.589% (active); in the experiment with NCI-H460 lung, 3.03% (active) and -9.04% (active); in the experiment with HOP-92 NSCLC it was -4.42% (active); in the experiment with NCI-H522 lung, 2.87% (active) and -9.46% (active). The growth was 0.549% (active) and -9.22% (active) in the experiment on A549/ATCC NSCLC; 0.54% (active) and -4.76% (active) in the experiment on 786-0 renal; -25% (active) and -3.99% (active) with COLO 205 colon.

As for `CCN(CC)CCOc1ccc2c(c1)C(=O)c1cc(OCCN(CC)CC)ccc1-2`, the growth with NCI-H23 lung is 79.5% (inactive) and 71.2% (inactive); with NCI-H226 lung, 99.7% (inactive) and 73% (inactive); in the experiment on NCI-H322M lung, 85.8% (inactive) and 60.6% (inactive); with HOP-62 NSCLC, 58.3% (inactive) and 38.2% (inactive); in the experiment with HOP-92 NSCLC, 20% (inactive); in the experiment on NCI-H522 lung, 99.6% (inactive) and 69.6% (inactive). The growth with A549/ATCC NSCLC was 55.8% (inactive) and 50.6% (inactive); in the experiment on 786-0 renal it was 63.3% (inactive) and -30.9% (active); with COLO 205 colon it was 11.3% (inactive) and -4.52% (active).

For `Cc1c(Cl)cccc1NCN1C(=O)c2ccccc2C1=O`, the growth in the experiment on NCI-H23 lung was 102% (inactive); in the experiment with NCI-H226 lung, 98.7% (inactive); with NCI-H322M lung, 99.8% (inactive); with HOP-62 NSCLC it was 101% (inactive); in the experiment with NCI-H460 lung, 108% (inactive); in the experiment on NCI-H522 lung, 81.1% (inactive). Moreover, the growth in the experiment with A549/ATCC NSCLC was 99.1% (inactive); in the experiment on 786-0 renal, 103% (inactive); in the experiment on COLO 205 colon, 105% (inactive).

`CCCCCCCCCCCCOc1ccccc1C=O`: the growth in the experiment with NCI-H23 lung was 100% (inactive); with NCI-H226 lung, 95.4% (inactive); with NCI-H322M lung, 114% (inactive); in the experiment with HOP-62 NSCLC, 85.3% (inactive); in the experiment on NCI-H460 lung, 102% (inactive); with A549/ATCC NSCLC it was 93.3% (inactive). Further, the growth in the experiment on 786-0 renal and in the experiment on COLO 205 colon was 109% (inactive) in each case.

Consider `Cc1cccc(/C=C\C(=O)c2ccccc2)c1`, for which the growth with NCI-H23 lung was 93.5% (inactive) and 101% (inactive); with NCI-H226 lung it was 111% (inactive) and 95.5% (inactive); with NCI-H322M lung, 97% (inactive) and 93.7% (inactive); in the experiment on NCI-H460 lung, 109% (inactive) and 100% (inactive); in the experiment on HOP-92 NSCLC it was 81.3% (inactive); in the experiment on NCI-H522 lung it was 95.3% (inactive). Also, the growth in the experiment with A549/ATCC NSCLC was 87.7% (inactive) and 92.8% (inactive); in the experiment on 786-0 renal, 79.7% (inactive); with COLO 205 colon, 112% (inactive) and 114% (inactive).
